This is an account of results in the OligoGym collection.
Further: reference of the scale not given here.

The target in the first assay is TMEM70. Description: pooled miR-30 sensor sort-seq; sequence = guide strand. The settings on record: shRNA.
TTAACAATCAGTCACTAACGGA displayed a sensor-assay potency score (higher = more potent) of -0.588.
Still for that read-out and setting: to TTTATTATAAACAAACATCATT belongs -1.08; to TTTCACACCAAACACTGCTCGG, -0.271.
Same read-out and setting: next, TTAACTAACAGTGATTTTGTTT: -0.473; TTAAGAATCGAACATATCCTTC: -0.465.
The same measure, in the same setting: next, TACAATCGAATGACATAGCCTT: 0.02; TTTTGTAATAAAGTGAAGCAGC: -0.766; TTTAAGAATCGAACATATCCTT: 0.136.
TGGTGAAACACTGTACTCGTTT showed a sensor-assay potency score (higher = more potent) of -0.765.
Same read-out and setting: next, TAACAATCAGTCACTAACGGAA: -0.91.
The same measure, in the same setting: next, TAAACAAACATCATTCTCTGGA: 0.0797; TAGCATTGTAGGTAATGGCTTT: -0.0699.

Another assay addresses TMEM8B. The assay is described as above. The settings on record: shRNA.
With TTATCTATGCATGACAGTTTGG, the sensor-assay potency score (higher = more potent) is -0.348.
Same read-out and setting: to TAAGATGCAGACACCACCGCAT belongs 0.345; to ATGTAGAAGTAGTTGTCCCGGG, -0.575; to TGAAGGTGTAGACTGCAGCTTC, -0.202.
Still for that read-out and setting: to TAGGTGAGCGCATCTGCACTGT belongs -0.509; to TGTAGAAGTAGTTGTCCCGGGT, 0.134; to ATAATTGTGTGTGCGCAGCAGC, -0.93.
On the same count and under the same terms, next, TATCTATGCATGACAGTTTGGG: -0.202; TAGAAGTGGACAGAGAAGGTGT: 0.765; AAGCACTGCTGTCTCTGTCTGT: -0.532.
